SW480 rereplic: induces DNA re-replication in SW480 colon adenocarcinoma cells. SW480 DNA re-replication, Hoechst DNA content imaging, 48 h. Potency, µM (titrated, usually from 46.1 µM), hits mostly activators. 340,000 compounds, 1.8% hits; also: nearly all actives have a fitted effect of over 55% in size
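Image-based DNA-content assay: after two days of treatment, nuclei were labelled with the DNA dye Hoechst and imaged, and hits were compounds raising the count of nuclei showing high fluorescence intensity.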
KB-3-1 cytotox: KB-3-1 parental cell cytotoxicity | KB-3-1 viability, CellTiter-Glo ATP luminescence, 72 h | Potency, µM (titrated, usually from 46.1 µM), hits mostly cytotoxic | 400,000 compounds, 1.4% hits | AID 1347075; also: nearly all actives have a fitted effect of over 60% in size
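Using CellTiter-Glo luminescence, growth of non-resistant KB-3-1 adenocarcinoma cells is assessed 72 h after pin-tool compound addition at 37 °C. Normalized responses across the concentration series yield fitted curves.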
ALOX12 inh: inhibitors of human 12S-lipoxygenase ALOX12; purified 12hLO, xylenol orange hydroperoxide absorbance; 580,000 compounds, 1.1% hits; Potency, µM (titrated, usually from 108 µM), most hits filed as inhibitors
Target sequence (P18054 whole entry, looked up): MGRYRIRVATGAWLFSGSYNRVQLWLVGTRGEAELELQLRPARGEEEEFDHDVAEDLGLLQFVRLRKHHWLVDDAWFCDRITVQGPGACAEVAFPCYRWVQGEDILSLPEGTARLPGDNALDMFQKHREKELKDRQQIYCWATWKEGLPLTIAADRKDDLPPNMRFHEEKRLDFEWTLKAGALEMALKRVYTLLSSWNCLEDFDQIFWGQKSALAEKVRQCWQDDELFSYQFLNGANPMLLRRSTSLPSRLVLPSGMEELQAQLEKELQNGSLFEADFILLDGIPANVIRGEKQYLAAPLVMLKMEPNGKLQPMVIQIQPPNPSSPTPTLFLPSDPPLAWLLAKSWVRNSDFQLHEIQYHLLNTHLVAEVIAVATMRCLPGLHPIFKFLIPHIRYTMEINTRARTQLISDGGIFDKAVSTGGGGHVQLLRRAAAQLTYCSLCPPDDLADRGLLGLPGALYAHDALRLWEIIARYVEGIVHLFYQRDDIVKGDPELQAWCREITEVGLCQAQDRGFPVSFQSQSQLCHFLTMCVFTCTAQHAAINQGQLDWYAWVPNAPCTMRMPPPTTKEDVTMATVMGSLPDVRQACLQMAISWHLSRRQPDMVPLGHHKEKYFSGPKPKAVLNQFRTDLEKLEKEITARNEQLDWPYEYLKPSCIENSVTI
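Purified human 12hLO at 150 nM in 25 mM Hepes, 0.01% Triton X-100, pH 7.0, preincubated 15 min at room temperature with compound. Reaction started with 40 uM arachidonic acid, 30 min at room temperature. Hydroperoxide measured by Fe-xylenol orange, 573/405 nm absorbance ratio.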
PINK1 expr mod: modulators of PINK1 expression; PINK1 immunofluorescence, high-content cytometry, 24 h; Potency, µM (top dose mostly 76.6 µM), actives largely listed as activators; 410,000 compounds, 0.2% hits; AID 624263; active = well fitted activation curve with a large enough effect; inconclusive = small, poorly fitted or top-dose-only effect; cell line not stated here; also: nearly all actives have a fitted effect of over 65% in size
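Cells are seeded, rested 12 hours, then given compound at five concentrations or DMSO for 24 hours. After fixation, blocking and antibody staining, PINK1 amount and mitochondrial localization are scored; CCCP serves as control.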
MCF10A rereplic: DNA re-replication induction in MCF 10a cells; Potency, µM (doses to about 46.1 µM), usual class: activators; 350,000 compounds, 2.9% hits; MCF 10A DNA re-replication, Hoechst nuclear intensity, 48 h; also: nearly all actives have a fitted effect of over 50% in size
KB-V1 MDR tox: kills drug-selected multidrug resistant KB-V1 cells | Potency, µM (titrated, usually from 46.1 µM), most hits filed as cytotoxic | 400,000 compounds, 3.4% hits | KB-V1 MDR cells viability, CellTiter-Glo, 72 h; also: nearly all actives have a fitted effect of over 60% in size
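In this primary screen, KB-V1 cells overexpressing P-gp are incubated with library compounds (lowest to highest concentration) for 72 h at 37 degrees C before a luminescent ATP viability read.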
Numbers stand for hits; [ ] = remark or other dose. Only some compounds are listed: those with a hit (about 5.8% of all), similar ones and a draw of the others. Unless noted, calls follow the shape of the dose curve; as a rule, active = well fitted curve in the direction sought with a large enough effect; inconclusive = small, poorly fitted or top-dose-only effect, or another doubt; inactive = no such curve, though single readings can be large; an effect the other way counts as inactive or inconclusive.

Screening Cc1nc2sc(C(N)=O)c(N)c2c2c1CCCC2 returned SW480 rereplic inconclusive, KB-3-1 cytotox inactive, ALOX12 inh inactive, PINK1 expr mod inactive, MCF10A rereplic inconclusive and KB-V1 MDR tox 20.6µM.
Screening Cc1ccc(CCC(=O)N2CCC(CO)(CN3CCCC3)CC2)cc1 returned ALOX12 inh inactive.
For O=C(COC(=O)c1ccccc1Sc1ccc(C(F)(F)F)cc1[N+](=O)[O-])NC1CCCc2ccccc21 (configuration not stated) the results were ALOX12 inh inactive.
COc1ccc(S(=O)(=O)N2CCCCC2)cc1NC(=O)c1ccc([N+](=O)[O-])o1 was read as SW480 rereplic 2.9µM, KB-3-1 cytotox 18µM, ALOX12 inh inactive, PINK1 expr mod inactive, MCF10A rereplic 2.3µM and KB-V1 MDR tox inactive.
COc1cc(CNCCCN2CCOCC2)c(Br)cc1OCC(=O)Nc1ccccc1C was read as SW480 rereplic inconclusive, KB-3-1 cytotox inactive, ALOX12 inh inactive, PINK1 expr mod inactive, MCF10A rereplic 15µM and KB-V1 MDR tox inactive.
C=CCNS(=O)(=O)c1cc(C(=O)O)ccc1F was read as ALOX12 inh inactive.
For CCCCC(O)(c1ccc(CC)cc1)C(CN1CCOCC1)c1ccccc1 (configuration not stated) the results were SW480 rereplic inconclusive, KB-3-1 cytotox 16.4µM, ALOX12 inh inconclusive, PINK1 expr mod inactive, MCF10A rereplic inconclusive and KB-V1 MDR tox inactive.
`Cc1ccc(C)c(-c2cc(C(=O)NCc3cccs3)c3ccccc3n2)c1` gave SW480 rereplic inconclusive, KB-3-1 cytotox inactive, ALOX12 inh inactive, PINK1 expr mod inactive, MCF10A rereplic inconclusive and KB-V1 MDR tox 11.6µM.
CSc1cccc(NC(=O)c2ccc3c(c2)OCC(=O)N3)c1 was read as ALOX12 inh inactive.
`COc1ccc(N2CCOCC2)c(NC(=O)COc2cccc(C)c2C)c1` gave SW480 rereplic inactive, KB-3-1 cytotox inactive, ALOX12 inh inactive, PINK1 expr mod inactive, MCF10A rereplic inconclusive and KB-V1 MDR tox inconclusive.
`CCOc1ccc(NC(=O)Cn2nnc(C(=O)Nc3ccc(OCC)cc3)c2N)cc1` gave KB-3-1 cytotox inactive, ALOX12 inh inactive, PINK1 expr mod inactive and KB-V1 MDR tox inactive.
`C#CCNC(=O)c1cc(-c2cccc(C(F)(F)F)c2)c2nncn2n1` gave ALOX12 inh inactive[6.33 µM].
Screening O=C(Nc1cccc(Cl)c1)N(Cc1nc2ccccc2c(=O)[nH]1)C1CCCC1 returned SW480 rereplic inactive, KB-3-1 cytotox inactive, ALOX12 inh inactive, PINK1 expr mod inactive, MCF10A rereplic inconclusive and KB-V1 MDR tox inconclusive.
`CCCCn1c(=O)[nH]c(=O)c2c1nc(CCC(=O)OC)n2CC(C)C` gave ALOX12 inh inactive.
For COC(=O)CC(NC(=O)CCc1cc(OC)ccc1OC)c1cccs1 (configuration not stated) the results were ALOX12 inh inactive.
Cc1cc(C(=O)OCC(=O)Nc2sc3c(c2C#N)CCC(C)C3)c2ccccc2n1 (configuration not stated) was read as SW480 rereplic inactive, KB-3-1 cytotox inactive, ALOX12 inh 40µM, PINK1 expr mod inactive, MCF10A rereplic inconclusive and KB-V1 MDR tox inactive.
For CCCCSc1nnc2[nH]c(=O)cc(N)n12 the results were SW480 rereplic inactive, KB-3-1 cytotox inactive, ALOX12 inh inactive, PINK1 expr mod inconclusive, MCF10A rereplic inactive and KB-V1 MDR tox 8.2µM.
`CN1CCN(C(=O)c2ccc3c(c2)N(C)C(=O)/C(=C/c2cccc(Cl)c2)S3)CC1` gave SW480 rereplic inactive, KB-3-1 cytotox inactive, ALOX12 inh inactive, PINK1 expr mod inactive, MCF10A rereplic 13µM and KB-V1 MDR tox inactive.
`Cc1ccc(-c2noc(CCC(=O)N3CCN(c4cc(C)ccc4C)CC3)n2)cc1` gave SW480 rereplic inactive, KB-3-1 cytotox inactive, ALOX12 inh inactive, PINK1 expr mod inactive, MCF10A rereplic 21µM and KB-V1 MDR tox inactive.
For O=c1c2cc(F)ccc2sn1-c1ccccc1 the results were SW480 rereplic inconclusive, KB-3-1 cytotox inconclusive, ALOX12 inh inconclusive, PINK1 expr mod inactive, MCF10A rereplic inconclusive and KB-V1 MDR tox inactive.
For CCCc1nc(SCC(=O)c2ccc(F)cc2)c2ccccc2n1 the results were SW480 rereplic inconclusive, KB-3-1 cytotox inconclusive, ALOX12 inh 35µM, PINK1 expr mod inactive, MCF10A rereplic inconclusive and KB-V1 MDR tox inconclusive.
Screening O=C(CC[C@H]1O[C@@H](n2ccc(=O)[nH]c2=O)[C@H](O)[C@@H]1O)N[C@@H](Cc1ccccc1)C(=O)NCC1CCCO1 (some centres not stated) returned KB-3-1 cytotox inactive, ALOX12 inh inactive, PINK1 expr mod inactive and KB-V1 MDR tox 7.3µM.
Screening CCN1CCN(C(=S)Nc2ccc(Cl)c(Cl)c2)CC1 returned SW480 rereplic inactive, KB-3-1 cytotox inactive, ALOX12 inh inactive, PINK1 expr mod inactive, MCF10A rereplic inactive and KB-V1 MDR tox inconclusive.
CCNC(=O)NC(=O)COC(=O)c1cc(-c2ccc(C)o2)nc2ccccc12 was read as ALOX12 inh 3.2µM.
For COc1ccccc1CNC(=O)c1ccc(S(=O)(=O)N2CCCC2)cc1 the results were SW480 rereplic inactive, KB-3-1 cytotox inactive, ALOX12 inh inactive, PINK1 expr mod inactive, MCF10A rereplic inactive and KB-V1 MDR tox inactive.
Screening S=C1SCN(Cc2ccco2)CN1Cc1ccco1 returned SW480 rereplic 13µM, KB-3-1 cytotox inactive, ALOX12 inh inactive, PINK1 expr mod inactive, MCF10A rereplic inconclusive and KB-V1 MDR tox inactive.
Screening CS(=O)(=O)N1CCN(C(C(=O)O)c2c[nH]c3ccccc23)CC1 (configuration not stated) returned ALOX12 inh inactive.
`Cc1ccc(-c2nnn(CC(=O)N(c3ccc4c(c3)OCCO4)C(C(=O)NCC3CCCO3)c3ccc(F)cc3)n2)o1` (configuration not stated) gave SW480 rereplic 16µM, KB-3-1 cytotox inactive, ALOX12 inh inactive, PINK1 expr mod inactive, MCF10A rereplic inconclusive and KB-V1 MDR tox inactive.
`COc1cc(Nc2ccccc2Cl)c([N+](=O)[O-])nc1[N+](=O)[O-]` gave SW480 rereplic 4.6µM, KB-3-1 cytotox inactive, ALOX12 inh inactive, PINK1 expr mod inactive, MCF10A rereplic inconclusive and KB-V1 MDR tox inactive.
For COc1cc(/C=C/c2ccc3cccc([N+](=O)[O-])c3n2)ccc1OCC#N the results were SW480 rereplic inactive, KB-3-1 cytotox inactive, ALOX12 inh inconclusive, PINK1 expr mod inactive, MCF10A rereplic inactive and KB-V1 MDR tox inactive.
For Cc1ccc2c(c1)C(=O)CC(c1ccc3c(c1)OCCO3)O2 (configuration not stated) the results were SW480 rereplic inactive, KB-3-1 cytotox inactive, ALOX12 inh inactive, PINK1 expr mod inactive, MCF10A rereplic 16µM and KB-V1 MDR tox inactive.
